We go through 92 molecules from PubChem BioAssay AID651702 (NMMLSC, 2012).

Several values for one entry are separate records, joined by “and”; a condition that tells them apart may be missing. Equal values may be shown once. Among all 360,000 compounds or so, about 2,400 (0.67%) were called active. The sample holds actives, similar compounds and a random draw of the others, so the mix is not that of the screen.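 Rule for the calls: active = inhibition above about 55% (limit read from the data); inconclusive = no clear call, values can overlap the other calls; inactive = the rest.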

The nature of the test: LAMP-1 surface exposure blockers, TALL-104 cells – cell-based, flow cytometry, MLPCN library, primary screen (AID 651702). Conditions: TALL-104 LAMP-1 surface exposure, at 10 µM, hits give high values, cells stimulated with thapsigargin and PMA. A general note: A flow cytometer gives signals particle by particle.
As a reminder, the inhibition is the change of the read-out against control, counted positive when it falls. As to `O=C(O)Cc1csc(-c2cccc(Oc3ccccc3)c2)n1`, the inhibition was -3.1% (inactive) and -3.3% (inactive).

For `O=C(CCc1nnc2ccc(NCc3ccccc3Cl)nn12)NCC1CCN(C2CCCC2)C1` (configuration not stated), the inhibition was -2.5% (inactive).

Consider `O=C(NC1=CC(=O)c2ccccc2C1=O)c1ccccc1`, for which the inhibition was 108% (active).

For the molecule `COC(=O)COc1ccc(C2NC(=O)NC(C)=C2C(=O)NCc2ccccc2)cc1OC` (configuration not stated), the inhibition is -3.7% (inactive).

Take `O=C(Cn1ncc2c3ccccc3n(Cc3ccccc3)c2c1=O)NCCCN1CCOCC1`: the inhibition was 0.7% (inactive).

For the molecule `COc1ccccc1N1CCN(c2ncnc3sc(C)c(-c4ccccc4)c23)CC1`, the inhibition is 57.5% (active).

As for `COc1ccc(C2CC(c3cccs3)=NN2c2nc(C)c(C(C)=O)s2)cc1OC` (configuration not stated), the inhibition was 87.5% (active).

For `COc1ccc(CCNC(=O)COC(=O)c2cc(=O)c3ccccc3o2)cc1`, the inhibition was -2.7% (inactive).

Regarding `O=C(CC(n1cncn1)C(Cl)(Cl)Cl)c1ccc([N+](=O)[O-])cc1` (configuration not stated), the inhibition was 67.9% (active).

Consider `COc1ccccc1CN1CCN(C(c2ccccc2)c2ccccc2)CC1`, for which the inhibition was 69.5% (active).

As for `COc1cccc(CN(C)CC(=O)NCc2ccccc2Cl)c1OC`, the inhibition was -3.5% (inactive).

Consider `O=C(NCCN1CCOCC1)c1cccc(S(=O)(=O)Nc2ccc(F)cc2)c1`, for which the inhibition is -1.1% (inactive).

As to `Cc1ccc(NC(=O)CN2CCCCC2)c2c1CC(C)(C)O2`, the inhibition is -0.4% (inactive).

Turning to `CCCCN1CC(COCc2ccccc2)OCCS1(=O)=O` (configuration not stated), the inhibition was -5.6% (inactive).

Take `Cc1cccc(-c2nc3ccc(C(=O)NCCN4CCN(C)CC4)cc3nc2-c2cccc(C)c2)c1`: the inhibition is 57.4% (active).

In the case of `Cc1cccc(C(=O)NNC(=O)CSc2nnc(C(C)C)n2C)c1`, the inhibition was -2.9% (inactive).

On to `Cc1cnc(C(=O)OCC(=O)NCCCc2ccccc2)cn1`, for which the inhibition was -0.1% (inactive).

Turning to `NC(=O)c1ccccc1N(Cc1ccccc1)S(=O)(=O)c1ccccc1`, the inhibition was 11.2% (inactive).

Consider `Cc1ccccc1C(OCC(O)CN1CCCCC1CCO)c1ccccc1` (configuration not stated), for which the inhibition was -0.9% (inactive).

In the case of `Cc1ccc2oc(C(=O)N3CCN(C)C[C@@H]3C(C)C)c(C)c2c1`, the inhibition was 1.3% (inactive).

In the case of `CC(CCc1ccccc1)NC(=O)COC(=O)c1ccc(F)cc1` (configuration not stated), the inhibition was 6% (inactive).

Take `Cc1ccc(N(C(=O)CNC(=O)c2ccco2)C(C(=O)NC2CCCC2)c2ccncc2)cc1` (configuration not stated): the inhibition was -16.9% (inactive).

Consider `Cc1c(CN2CCC(CO)(CCOc3ccccc3)CC2)[nH]c2ccc(Cl)cc12`, for which the inhibition is 64.1% (active).

In the case of `COc1ccc(-c2csc(Nc3ccc(O)cc3)n2)cc1`, the inhibition is 67.8% (active).

As for `CCOc1ccc(NS(=O)(=O)c2ccc(C(=O)NCC(c3ccccc3OC)N3CCCC3)cc2)cc1` (configuration not stated), the inhibition was -1.8% (inactive).

As to `COc1cccc(CN(C)CC(O)COC(c2ccccc2)c2ccccc2C)c1` (configuration not stated), the inhibition was 60.5% (active).

On to `Cc1cccc(N2CCC(NCc3c(C(=O)N4CCCCC4)nc4c(C)cccn34)CC2)c1`, for which the inhibition was 60.5% (active).

Regarding `COc1cc(OC)cc(-c2c(-c3ccc(F)cc3)c3cc(-c4ccc5cc[nH]c5c4)ccc3n2C)c1`, the inhibition is -0.5% (inactive).

As to `CCOc1ccc(S(=O)(=O)N2CCN=C2Cc2ccccc2)cc1C`, the inhibition is 1.2% (inactive).

In the case of `Cc1nc2nc(SCC(=O)c3ccccc3)[nH]c2cc1Br`, the inhibition is -2.1% (inactive).

Consider `CC1CCN(C(=S)c2cccc([N+](=O)[O-])c2)CC1`, for which the inhibition was 0.5% (inactive).

Regarding `OCCC1CN(Cc2cccn2-c2nccs2)CCN1CCc1ccccc1` (configuration not stated), the inhibition is 1.1% (inactive).

`CC(C)CCN1CCN=C1N(C)C`: the inhibition is -1.5% (inactive).

For the molecule `COc1ccc(S(=O)(=O)N(C)C)cc1NC(=O)COC(=O)c1n[nH]c2ccccc12`, the inhibition is -22.7% (inactive).

Take `COc1ccccc1N1CCN(c2nc(C)cc(=O)[nH]2)CC1`: the inhibition was 0.2% (inactive).

`CCOc1ccc(OCCSc2nc3ccccc3n2CC(=O)O)cc1`: the inhibition is -4.7% (inactive).

In the case of `Cc1cc(C)n(CCNC(=O)CC2C(=O)NCCN2Cc2ccc(C)o2)n1` (configuration not stated), the inhibition is -10.6% (inactive).

Take `COc1ccc(C)cc1Nc1n[n+](-c2ccccc2)c(-c2cccc(Cl)c2Cl)s1`: the inhibition is 93.6% (active).

As to `Cc1c(NC(=O)c2cc(-c3ccc(Cl)s3)nc3ccccc23)c(=O)n(-c2ccccc2)n1C`, the inhibition was 8.8% (inactive).

For `CSCCC(C(=O)NC(C)(C)C)n1c(-c2ccccc2)nc2ccccc21` (configuration not stated), the inhibition is -0.9% (inactive).

`Cc1coc2c(O)cc3c(c12)OC1(N2CCCCC2)C(=O)NCCCC31` (configuration not stated): the inhibition is 68.1% (active).

Regarding `CS(=O)(=O)N(Cc1ccc(Cl)cc1)c1ccc(C(=O)NCCSCc2ccco2)cc1`, the inhibition was 95.2% (active).

For `COc1ccc(C)cc1NC(=O)C(OC(=O)c1cccc(S(=O)(=O)N(C)c2ccccc2)c1)c1ccccc1` (configuration not stated), the inhibition is 0.3% (inactive).

As to `COc1ccc(-c2c(C#Cc3ccccc3)c3ccccc3n2C)cc1`, the inhibition was -3.3% (inactive).

In the case of `O=C(CN1C(=O)NC2(CCc3ccccc32)C1=O)NC1CCCCC1` (configuration not stated), the inhibition was -1.5% (inactive).

For `C=CCC[C@@H](CCCCC)OC(=O)/C=C/[C@@H](O)[C@H](O)C[C@H](O)CC=C`, the inhibition is -9.1% (inactive).

Consider `CCN(CC(=O)Nc1ccccc1C(=O)NC1CC1)Cc1cccs1`, for which the inhibition is -0.1% (inactive).

As to `COc1ccc(C2CC(c3cccs3)=NN2C(=O)COC(=O)c2cc3ccccc3cc2O)cc1OC` (configuration not stated), the inhibition is -2.9% (inactive).

Take `O=C(CCS(=O)(=O)c1ccccc1)NC1CCCC1`: the inhibition is -1.3% (inactive).

Take `C/C(=N\NC(=O)c1ccc(C)cc1)C1C(=O)c2ccccc2C1=O`: the inhibition was -2.2% (inactive).

Turning to `CC(=O)NCC(=O)N(Cc1ccco1)C1(C(=O)NC2CCCC2)CCCCC1`, the inhibition is 4.1% (inactive).

In the case of `COc1ccc(-c2cc(NC=O)c3ncc(-c4cc(OC)c(OC)c(OC)c4)n3c2)c(OC)c1`, the inhibition is 28.6% (inactive).

With `COC(=O)c1ccccc1NC(=O)CSc1nc2c(c(=O)[nH]1)CCC2`, the inhibition was 8.6% (inactive).

With `COCCNc1nc(Nc2ccccc2Cl)c2sc(-c3ccccc3)cc2n1`, the inhibition was 47.2% (inactive).

As for `CCCCNC(=O)C[C@@H]1C[C@@]2(C(=O)OC)CC(C)(C)CC=C2N(Cc2ccco2)C1=O`, the inhibition is -4.4% (inactive).

In the case of `O=S(=O)(NCC1CC1)c1ccc(F)c(Cl)c1`, the inhibition is -8.8% (inactive).

Consider `COC(=O)c1ccc(COC(=O)c2cnc(Cl)c(Cl)c2)cc1`, for which the inhibition was -4.5% (inactive).

On to `O=C(Cc1coc2ccc3ccccc3c12)NCc1cccs1`, for which the inhibition was -2.5% (inactive).

For `CCOc1cc(CN2CCCC(CO)(Cc3ccc(F)cc3F)C2)ccc1OC` (configuration not stated), the inhibition is 11.4% (inactive).

As for `CCOc1ccc(C(C)=O)cc1COC(=O)CNC(=O)c1cccs1`, the inhibition is -4.6% (inactive).

Turning to `Cc1ccccc1CSc1nnc(CCCCCNC(=O)OC(C)(C)C)o1`, the inhibition is -4.6% (inactive).

As for `CCCCCn1nnnc1C1c2ccccc2C(=O)N1Cc1ccco1` (configuration not stated), the inhibition was -4% (inactive).

As for `CCCC(=O)NC(=S)Nc1ccc(CN2CCOCC2)cc1`, the inhibition is -6.2% (inactive).

`CC(Nc1nc(C(F)(F)F)nc2ccccc12)c1cccs1` (configuration not stated): the inhibition was -9.6% (inactive).

`Cc1cccn2c(CNCC(C)Oc3cccnc3)c(C(=O)N3CCOCC3)nc12` (configuration not stated): the inhibition was -5% (inactive).

For `N=c1c2c(-c3ccccc3)c(-c3ccccc3)oc2ncn1Cc1ccco1`, the inhibition is 59.7% (active).

Consider `CC(C)(O)C#Cc1ccc(CN2CCC(CO)(CCc3ccccc3)CC2)cc1`, for which the inhibition is -3% (inactive).

For `O=C(NCc1cccnc1)c1ccc(CS(=O)(=O)c2ccc(Br)cc2)o1`, the inhibition was 2.2% (inactive).

In the case of `Cc1nc(SCC(=O)c2ccccc2)c([N+](=O)[O-])[nH]1`, the inhibition is 0.6% (inactive).

With `CCc1sc(C(=O)N2CCN(CC(=O)Nc3cccc(F)c3)CC2)cc1C`, the inhibition is -5.4% (inactive).

Consider `Cc1ccc(N(CC(=O)Nc2cc(C)cc(C)c2)S(=O)(=O)c2cccc3nonc23)cc1`, for which the inhibition is 2.1% (inactive).

Take `CCCc1nc(SCC(=O)N2CCCC2)c2c(=O)n(C)c(=O)n(C)c2n1`: the inhibition was 45.2% (inactive).

In the case of `CC(=O)NC(c1ccccc1)c1nc(-c2cccc(C(C)C)c2)cs1` (configuration not stated), the inhibition was -1.9% (inactive).

For `CCOC(=O)[C@]12CCCC=C1N(CCC1=CCCCC1)C(=O)[C@H](CC(=O)NCCCCc1ccccc1)C2`, the inhibition is 11.5% (inactive).

`Cc1ccccc1CN1C[C@@H]2C[C@@H](c3ccc4nsnc4c3)N3CCC[C@@]23C1=O`: the inhibition is -2.3% (inactive).

`CC[C@@H]1CCCCc2ccccc2[C@@H](C(=O)C[C@H](O)CC(C)=O)OC1=O`: the inhibition is -4.4% (inactive).

Turning to `CC1=NOC(=O)/C1=C\c1ccccc1`, the inhibition was -7.3% (inactive).

As to `O=c1cc(CO)oc(C(Nc2cccc(C(F)(F)F)c2)c2ccccn2)c1O` (configuration not stated), the inhibition is 1.7% (inactive).

Take `Cn1c(=O)c2c(n(Cc3ccccc3)c1=O)NC(=O)C2CC(=O)N1CCc2ccccc2C1` (configuration not stated): the inhibition was 5.7% (inactive).

On to `CCNC(=O)C1(C)CCCN(C(=O)c2c(C)noc2C)C1` (configuration not stated), for which the inhibition is -7.3% (inactive).

Consider `COc1ccc(CC(N)c2csc(NC(=O)Nc3ccc(C(C)C)cc3)n2)cc1` (configuration not stated), for which the inhibition is 67.4% (active).

With `CCOC(=O)C1(CCOc2ccccc2)CCN(C(=O)c2cncs2)CC1`, the inhibition is -0.8% (inactive).

As to `COc1ccccc1NC(=O)C(C)OC(=O)c1ccc(-n2cnnn2)cc1` (configuration not stated), the inhibition was 2.1% (inactive).

Take `CC1(C2CC2)NC(=O)N(CC(=O)N2CCN(c3ccccc3F)CC2)C1=O` (configuration not stated): the inhibition was 2% (inactive).

As to `O=C(NCc1cccs1)c1ccc(Br)o1`, the inhibition was -0.6% (inactive).

Regarding `Cc1cccc(-n2c(Cc3cc(=O)[nH]c(=O)[nH]3)nnc2SCC(=O)Nc2cccc(C(F)(F)F)c2)c1`, the inhibition was -9.1% (inactive).

As for `CC(C)N1C(=O)c2ccccc2NC(=O)C1C(=O)NCc1cccs1` (configuration not stated), the inhibition was 16.2% (inactive).

Take `CCN1C(=O)[C@H]2[C@@H](c3ccc(-c4ccc(F)cc4)cc3)N[C@@](Cc3ccccc3)(C(=O)OC)[C@H]2C1=O`: the inhibition was 97.9% (active).

With `O=C(Nc1ccccc1)c1cccnc1Nc1ccccc1`, the inhibition was 99.9% (active).

With `Cc1ccc2[nH]c(=O)c(-c3nc4c(C)cccn4c3NCc3ccco3)cc2c1`, the inhibition was 19.3% (inactive).

For the molecule `COc1cc(Br)c(-c2sc(Nc3ccccc3)n[n+]2-c2ccccc2)cc1OC`, the inhibition was -3.6% (inactive).

Turning to `CCOc1ccc(C(C)=O)cc1COC(=O)c1cnc(Cl)c(Cl)c1`, the inhibition was 57.6% (active).
